Source: PubChem BioAssay
An excerpt weighted towards active compounds, which were near 21% of everything screened.
NS1 function inh: qHTS Assay for Inhibitors of Influenza NS1 Protein Function; Potency, µM (titrated, usually from 46.1 µM), inactives show at the top dose activity, positive = more growth; 270,000 tested, 0.4% active; calls by dose curve; further: potency means the concentration at half of the fitted maximal effect; actives are rising curves; nearly all actives have a fitted effect of over 50% in size
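In this qHTS, NS1 from influenza A is expressed in budding yeast, where it slows growth. Cells are switched from glucose to 2% galactose medium (pH 6.0, -URA), treated with compound, and growth recovery is read at OD600.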
Cycloheximide cs: Cycloheximide Counterscreen for Small Molecule Inhibitors of Shiga Toxin | cell reporter, cycloheximide protein synthesis inhibition counterscreen | 300,000 tested, 12% active | max response, %; in the data active means max response mostly above about 13%, no sharp cut-off; inactive means mostly below about 14%; further: read at 38.3 µM for the half of the compounds with a filed dose; 0% is about no effect
Giardia FBPA inh: qHTS Assay for Inhibitors of Fructose-1,6-bisphosphate Aldolase from Giardia Lamblia; purified Giardia FBPA; Potency, µM (doses to about 59.6 µM), for the others: at the top dose activity, negative = inhibition, actives largely listed as inhibitors; 290,000 tested, 0.71% active; AID 2451, 2010; further: potency means the concentration at half of the fitted maximal effect; on the % scale 0 is the no-effect control and ±100 the full control effect; nearly all actives have a fitted effect of over 55% in size
Target sequence (A8B2U2 whole entry, looked up): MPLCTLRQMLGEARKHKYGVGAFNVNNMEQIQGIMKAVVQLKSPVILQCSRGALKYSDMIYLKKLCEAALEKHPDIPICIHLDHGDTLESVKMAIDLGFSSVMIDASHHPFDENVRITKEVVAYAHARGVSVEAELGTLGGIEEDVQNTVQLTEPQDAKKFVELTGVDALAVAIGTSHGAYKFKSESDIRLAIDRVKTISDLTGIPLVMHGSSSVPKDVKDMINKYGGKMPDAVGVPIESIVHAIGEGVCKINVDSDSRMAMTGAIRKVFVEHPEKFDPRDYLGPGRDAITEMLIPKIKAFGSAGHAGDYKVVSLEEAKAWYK
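Giardia FBPA (40 nM reagent) was preincubated 10 min at RT with compound (up to 57.5 uM final), then substrate plus GAPDH/TPI/NAD/arsenate coupling system with diaphorase/resazurin was added; resorufin fluorescence (525/598 nm) was read after 20 min.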
Shiga inhibitor: A qHTS for Small Molecule Inhibitors of Shiga Toxin; Vero cells, Shiga toxin protein synthesis inhibition reporter; inhibition, % at 38.7 µM; 290,000 tested, 9.2% active; AID 2315, 2010; in the data active means inhibition mostly above about 28%, no sharp cut-off; inactive means mostly below about 43%; further: 0% is about no effect
Pf growth 96h: Primary qHTS for delayed death inhibitors of the malarial parasite plastid, 96 hour incubation; P. falciparum luciferase reporter growth, 96 h; Potency, µM (highest dose often 28.7 µM), inactives show at the highest dose activity change, negative = inhibition, actives largely listed as inhibitors; 320,000 tested, 6.9% active; AID 504834, 2011; further: potency means the concentration at half of the fitted maximal effect; on the % scale 0 is the no-effect control and ±100 the full control effect
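Erythrocytes infected with luciferase-expressing P. falciparum were dispensed at 2% hematocrit and 0.05% parasitemia (final), then incubated with compounds 96 hours at 37 C in 5% CO2. Luminescence after detection reagent addition reported growth.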
Pf growth 48h: Primary qHTS for delayed death inhibitors of the malarial parasite plastid, 48 hour incubation; 310,000 tested, 5.9% active; P. falciparum luciferase growth in erythrocytes, 48 h; Potency, µM (top dose mostly 28.7 µM), for inactives: at the highest dose activity change, negative = inhibition, usual class: inhibitors; further: potency means the concentration at half of the fitted maximal effect; on the % scale 0 is the no-effect control and ±100 the full control effect
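Read-out is firefly luciferase luminescence from an integrated reporter in P. falciparum, so falling signal marks reduced parasite growth. Infected erythrocytes were at 2% hematocrit and 0.1% parasitemia (final) in Albumax-supplemented RPMI 1640.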
Numbers without * were called inactive. Unless noted, the call rests on the fitted dose curve; in most records, active means well fitted curve in the direction sought with a large enough effect; inconclusive means small, poorly fitted or top-dose-only effect, or another doubt; inactive means no such curve, though single readings can be large; an effect the other way counts as inactive or inconclusive.

For COc1cc(C2Nc3ccccc3C(=O)N2c2ccccc2)ccc1O (stereo not given) the results were NS1 function inh -14%, Cycloheximide cs 47*, Giardia FBPA inh -26%, Shiga inhibitor 123* and Pf growth 48h 101%.
O=C(O)CCCNc1cc(N2CCC3(CC2)OCCO3)c2noc3c2c1C(=O)c1ccccc1-3 was read as NS1 function inh inconclusive, Cycloheximide cs 24*, Giardia FBPA inh inconclusive, Shiga inhibitor 54*, Pf growth 96h -24% and Pf growth 48h inconclusive.
Screening O=C(/C=C/c1ccc(Br)cc1)c1ccco1 returned NS1 function inh -41%, Cycloheximide cs 29*, Giardia FBPA inh 2%, Shiga inhibitor 64*, Pf growth 96h 448% and Pf growth 48h 13%.
For Cc1ccc(C(=O)CC(=O)c2ccc(C)cc2O)cc1 the results were NS1 function inh -6%, Cycloheximide cs 39*, Giardia FBPA inh -7%, Shiga inhibitor 87*, Pf growth 96h 7.4µM* and Pf growth 48h -61%.
`CCN(CC)CCN(Cc1cc2ccc(C)cc2[nH]c1=O)C(=O)Nc1ccc(Cl)cc1` gave NS1 function inh -35%, Cycloheximide cs 38*, Giardia FBPA inh 2%, Shiga inhibitor 78*, Pf growth 96h inconclusive and Pf growth 48h inconclusive.
Screening O=C1CSC(=S)N1/N=C/c1ccc2c(c1)OCCO2 returned NS1 function inh 0%, Cycloheximide cs 35*, Giardia FBPA inh -7%, Shiga inhibitor 57* and Pf growth 96h 46%.
COc1ccc(Cl)cc1NC(=O)C(C)NC(c1ccccc1)c1ccccc1 (stereo not given) was read as NS1 function inh -7%, Cycloheximide cs -1, Giardia FBPA inh 0%, Shiga inhibitor -25, Pf growth 96h 2.9µM* and Pf growth 48h 13µM*.
COc1ccccc1Nc1nnc(SCC(=O)N2CC(=O)Nc3ccccc32)s1 was read as NS1 function inh -5%, Cycloheximide cs 1, Giardia FBPA inh 3%, Shiga inhibitor -5, Pf growth 96h 7.4µM* and Pf growth 48h inconclusive.
For C=CCOc1ccccc1CN(CCc1ccccc1)C(=O)c1cccc(S(C)(=O)=O)c1 the results were NS1 function inh 2%, Cycloheximide cs 0, Giardia FBPA inh -3%, Shiga inhibitor -3, Pf growth 96h inconclusive and Pf growth 48h inconclusive.
Screening CC1=[N+]([O-])C(C)(C)N(O)C1(C)C returned NS1 function inh 0%, Cycloheximide cs -4, Giardia FBPA inh 1%, Shiga inhibitor -3, Pf growth 96h -12% and Pf growth 48h 1%.
`CCN(CC)C(=S)SCC(=O)Nc1ncc2c(n1)CCCC2=O` gave NS1 function inh 1%, Cycloheximide cs 5, Giardia FBPA inh 3%, Shiga inhibitor -2, Pf growth 96h 22% and Pf growth 48h -7%.
For Cc1ccc(NC(=O)CSc2ncnc3ccccc23)cc1S(=O)(=O)N1CCCCC1 the results were NS1 function inh 10%, Cycloheximide cs -5, Giardia FBPA inh 0%, Shiga inhibitor 23, Pf growth 96h inconclusive and Pf growth 48h inconclusive.
Screening O=C(O)CCNc1ccccc1C(=O)O returned NS1 function inh -2%.
Screening CCCC(=O)Nc1ccc(-c2nc3ncccc3o2)cc1 returned NS1 function inh -21%, Cycloheximide cs 20*, Giardia FBPA inh 4%, Shiga inhibitor 175, Pf growth 96h inconclusive and Pf growth 48h -53%.
For CCCCC[C@H](O)/C=C/C=C\C=C\C=C\[C@@H](O)[C@@H](O)CCCC(=O)O the results were Giardia FBPA inh 0%.
CC(=O)c1ccc(-c2c(C3C4C=CCC(C)C4C(=O)N3Cc3ccccc3)ccc3ccccc23)cc1 (stereo not given) was read as Cycloheximide cs 21, Giardia FBPA inh -5% and Shiga inhibitor 3.
O=C(O)c1cc(N=Nc2ccc(-c3ccc(N=Nc4ccc(O)c(C(=O)O)c4)cc3)cc2)ccc1O was read as Cycloheximide cs 12, Giardia FBPA inh -2% and Shiga inhibitor 26*.
